Reference: PubChem BioAssay (NCI)
The panel holds about 83,000 compounds, 20% with a hit somewhere; the sample as a whole holds those more often.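 Cells were grown in 96-well plates and exposed to the test compound at a single concentration for 48 hours; results are reported as percent growth, with values below 10 considered active.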 Activity calls are given as the source filed them.

Experiments:
Assay in all cases: NCI-60 one-dose screen, 48 h (100 = growth as untreated, 0 = no growth, -100 = all killed)
Settings in all cases: 10 µM unless noted
[1] = test system: DU-145 prostate
[2] = test system: K-562 leukemia
[3] = test system: MALME-3M melanoma
[4] = test system: MDA-MB-231 breast
[5] = test system: RXF 393 renal
[6] = test system: SF-268 CNS
[7] = test system: SF-295 CNS
[8] = test system: SF-539 CNS
[9] = test system: UACC-257 melanoma
[10] = test system: M14 melanoma
[11] = test system: HCT-15 colon
[12] = test system: HT29 colon
[13] = test system: SNB-75 CNS
[14] = test system: U251 CNS
[15] = test system: SK-MEL-5 melanoma
[16] = test system: UACC-62 melanoma
[17] = test system: LOX IMVI melanoma
[18] = test system: SK-MEL-28 melanoma
[19] = test system: PC-3 prostate
[20] = test system: SNB-19 CNS

Measured: growth

Cc1cc(SCc2ccc(Cl)cc2Cl)nc(SCc2ccc(Cl)cc2Cl)n1
inactive: [1] 105% | [2] 110% | [3] 88.9% | [4] 101% | [5] 108% | [6] 102% | [7] 95.8% | [8] 98% | [9] 98.8% | [10] 97.5% | [11] 93% | [12] 97.9% | [13] 96.1% | [14] 105% | [15] 96.1% | [16] 102% | [17] 99.5% | [18] 98.8%

Cc1cc(Nc2ccc(Cl)c(Cl)c2)nc(N)n1
inactive: [1] 94.3% | [2] 87.4% | [3] 121% | [4] 101% | [5] 72.9% | [6] 95.2% | [7] 96.8% | [8] 99.9% | [9] 77.1% | [10] 91.6% | [11] 97.3% | [12] 86.9% | [13] 72.3% | [14] 95.3% | [19] 89.6% | [15] 83.9% | [16] 89.1% | [17] 100% | [18] 101%

O=C(Nc1ccc(-n2cc(-c3ccncc3)c(-c3ccc(O)c(Cl)c3)n2)cc1)c1cc(Cl)cc(Cl)c1
active: [4] -54.1% | [5] -80.2% | [7] -11.1% | [10] -40.4% | [12] -19.5% | [15] 2.65% | [17] 1.16%
inactive: [1] 38.9% | [2] 11.5% | [3] 34% | [6] 49.4% | [8] 12.8% | [9] 66.9% | [11] 11.2% | [13] 60.6% | [14] 26.8% | [19] 35.6% | [16] 65.9% | [18] 53.4%

CC(C)[C@@H]1NC(=O)[C@]2(C)CSC(=N2)c2ccnc(c2)CNC(=O)C[C@@H](/C=C/CCS)OC1=O
active: [2] 6.95% | [5] -61.7% | [7] -1.44% | [9] -25% | [10] 8.55% | [12] 2.76% | [14] -66.6% | [15] -88.2% | [16] -36.7% | [17] -94.9%
inactive: [1] 10.5% | [3] 14.6% | [4] 11.5% | [6] 13% | [8] 17.2% | [11] 52% | [20] 23.6% | [19] 17.7% | [18] 16.6%

O=C(O)c1ccc(-n2cc(/C=N/Nc3ccc(F)cc3)c(-c3cccc(C(F)(F)F)c3)n2)cc1
inactive: [1] 81.6% | [2] 11.1% | [3] 88.2% | [4] 87.8% | [5] 101% | [6] 67% | [7] 54% | [8] 75.6% | [9] 91.2% | [10] 51.3% | [11] 53.6% | [12] 86.8% | [20] 91.3% | [14] 84.9% | [19] 62.6% | [15] 87.6% | [16] 24.1% | [17] 42.8% | [18] 96.1%

Nc1ncnc2c1c(-c1ccc(Oc3ccccc3)cc1)nn2C[C@@H]1SSC[C@H]1O
active: [2] 7.7% | [3] 7.28% | [5] -9.3% | [10] -13.8% | [13] 2.29% | [15] -59.6%
inactive: [1] 33.4% | [4] 42.6% | [6] 29.3% | [7] 24.2% | [8] 15.3% | [9] 36.8% | [11] 70.4% | [12] 13.2% | [14] 26.5% | [19] 55.7% | [17] 10.7% | [18] 31.4%

C#C[C@H](O)/C=C/CCCCCCC#C[C@H](O)CC[C@@H](O)C#CCCCCCC/C=C/[C@@H](O)C#C
inactive: [1] 95.7% | [2] 11.7% | [4] 63.1% | [5] 104% | [6] 85.1% | [7] 87.4% | [8] 75.9% | [9] 101% | [10] 93.1% | [11] 80.4% | [12] 80.6% | [13] 85.1% | [14] 89.3% | [19] 80.7% | [15] 91.9% | [16] 80% | [18] 101%
active: [3] -32.9% | [17] -71.2%

O=C1CCC(c2c(O)cc(O)c3c(=O)c(O)c(-c4ccc(O)c(O)c4)oc23)N1 (stereo not given)
inactive: [1] 105% | [2] 96.1% | [3] 89.6% | [4] 118% | [5] 99.8% | [6] 96.4% | [7] 101% | [8] 103% | [9] 86.1% | [10] 101% | [11] 102% | [12] 84% | [13] 99.2% | [14] 101% | [19] 93.3% | [15] 101% | [16] 88.5% | [17] 96.9% | [18] 102%
